Test results published in PubChem BioAssay (NCI).
Where “and” joins values, the source holds several entries; their conditions need not be identical. Equal entries are not always repeated. This is part of a sample that, as a whole, favours compounds with a hit. Of some 79,000 tested, about 15% had one in any assay. Values without a mark were called inactive. Calls of active or inactive are those of the source. Rule as the data show it: active = growth inhibition above about 70%; inactive = the rest.

Legend:
[1] = NCI Yeast Anticancer Drug Screen. Data for the rad50 strain (AID 155);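 also: 0% = growth of vehicle-only cultures of the same strain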; conditions: S. cerevisiae rad50 strain growth inhibition, hits give high values
Summary of the method: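 Compounds were tested on a yeast strain with an engineered DNA damage repair alteration; the reported value is growth inhibition normalised to vehicle treatment.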

[2] = NCI Yeast Anticancer Drug Screen. Data for the mec2-1 strain (AID 157); conditions: S. cerevisiae mec2-1 strain, hits give high values
Summary of the method: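 Strain: mec2-1 (DNA repair/cell cycle alteration). Compound exposure, then growth measured; inhibition expressed relative to vehicle.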

[3] = NCI Yeast Anticancer Drug Screen. Data for the sgs1 mgt1 strain (AID 161);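 also: 0% = growth of cultures given vehicle only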; conditions: S. cerevisiae sgs1 mgt1 strain, hits give high values
Summary of the method: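 Read-out: growth inhibition vs vehicle controls. Cells: mutant yeast strain deficient in DNA damage repair.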

[4] = NCI Yeast Anticancer Drug Screen. Data for the cln2 rad14 strain (AID 165);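 also: 0% = growth equal to vehicle treated cultures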; conditions: S. cerevisiae cln2 rad14 strain, hits give high values
Summary of the method: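 Compounds are applied to the cln2 rad14 yeast strain, and growth is then compared with that of vehicle-treated cultures to give inhibition.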

[5] = NCI Yeast Anticancer Drug Screen. Data for the bub3 strain (AID 167); conditions: S. cerevisiae bub3 mutant strain, hits give high values
Summary of the method: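 Growth of a checkpoint-deficient yeast mutant is measured after compound exposure. Values represent inhibition relative to vehicle.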

[6] = NCI Yeast Anticancer Drug Screen. Data for the mlh1 rad18 strain (AID 175); conditions: S. cerevisiae mlh1 rad18 strain growth inhibition, hits give high values
Summary of the method: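 Read-out is yeast growth inhibition, calculated against vehicle-only controls. The compound was applied to a strain engineered with DNA damage repair alterations.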

[7] = at 5.0 µM (retest, dose inferred, filed as 0.5)
[8] = at 50.0 µM (retest, dose inferred, filed as 5.0)

| SMILES | growth inhibition [1, 7] | growth inhibition [1, 8] | growth inhibition ([1]; at 50.0 µM) | growth inhibition [2, 7] | growth inhibition [2, 8] | growth inhibition ([2]; at 50.0 µM) | growth inhibition [3, 7] | growth inhibition [3, 8] | growth inhibition ([3]; at 50.0 µM) | growth inhibition [4, 7] | growth inhibition [4, 8] | growth inhibition ([4]; at 50.0 µM) | growth inhibition [5, 7] | growth inhibition [5, 8] | growth inhibition ([5]; at 50.0 µM) | growth inhibition [6, 7] | growth inhibition [6, 8] | growth inhibition ([6]; at 50.0 µM) |
| --- | --- | --- | --- | --- | --- | --- | --- | --- | --- | --- | --- | --- | --- | --- | --- | --- | --- | --- |
| CCCCN(C)CC(C(C)=O)C(c1ccccc1)c1c(O)c2ccccc2oc1=O (stereo unspecified) | 32% | 32% | 80.4% (active) | 18% | 18% | 78.4% (active) | 11% | 11% | 82.3% (active) | 6% | 6% | 80.2% (active) | 15% | 15% | 81.5% (active) | 22% | 22% | 85.8% (active) |
| C1CC[N-]CC1.C1CC[N-]CC1.N#CO.[Ag] | 99% (active) | 99% (active) | 99.2% (active) | 100% (active) | 99% (active) | 99.5% (active) | 100% (active) | 99% (active) | 99.4% (active) | 99% (active) | 99% (active) | 99% (active) | 99% (active) | 99% (active) | 99.6% (active) | 99% (active) | 99% (active) | 99.3% (active) |
| C[Si]1(C)CCCCC2(C1)C(=O)NC(=O)NC2=O | 0% | 17% | 16.4% | 4% | 20% | 2.6% | -1% | 58% | 51% | -3% | 5% | 16.5% | -5% | 13% | 10.8% | -17% | 3% | 8.5% |
| S=C(SSC(=S)N1CCCCC1)N1CCCCC1 | 50% | 99% (active) | 9.4% and 16.8% | 55% | 99% (active) | 13.6% and 5.4% | 48% | 99% (active) | 18.5% and 12.8% | 55% | 99% (active) | 24.9% and 19.5% | 70% (active) | 99% (active) | 9.8% and 4.25% | 34% | 99% (active) | 54.8% and 12.6% |
| CSc1ncc(COP(=S)(OCc2cnc(SC)nc2N)OCc2cnc(SC)nc2N)c(N)n1 | -1% | -2% | -39.3% | 15% | -6% | -5.35% | 1% | 3% | -15.9% | 8% | -3% | 23.9% | -1% | -3% | -2.3% | -1% | 9% | 23% |
| C/C(=N\N=C(\[Se])N1CCN(c2ccccn2)CC1)c1ccccn1 | -2% | 88% (active) | 70.3% (active) | -1% | 98% (active) | 70% | 5% | 95% (active) | 82% (active) | -9% | 83% (active) | 9.4% | 9% | 96% (active) | 93.2% (active) | 59% | 93% (active) | 78.2% (active) |
| CCCCCCNC(=O)CI | -3% | 88% (active) | 42.7% | -2% | 91% (active) | 75.2% (active) | -5% | 87% (active) | 16.7% | -1% | 46% | -17.4% | 5% | 84% (active) | 59.2% | -3% | 93% (active) | 50.4% |
| CC(=O)O[C@H]1CC[C@H]2[C@@H]3CCC4=CC(=O)CC[C@@H]4[C@H]3CC[C@]12C | 2% | 93% (active) | 96.8% (active) | -1% | 92% (active) | 93.5% (active) | -4% | 91% (active) | 97.8% (active) | -3% | 39% | 14.8% | 1% | 84% (active) | 76.2% (active) | 0% | 89% (active) | 97.3% (active) |
| Cc1ccc(S)cc1.[Pb] | 0% | 30% | 20.1% | 2% | 6% | 43.1% | 3% | 28% | 44.5% | 5% | 2% | -1.55% | 3% | 50% | 95.9% (active) | 0% | 13% | 83.8% (active) |
| CCOc1c(Br)cc(/C=C/[N+](=O)[O-])cc1OC | 44% | 98% (active) | 69.8% | 61% | 98% (active) | 75.5% (active) | 32% | 98% (active) | 84% (active) | 45% | 92% (active) | 77% (active) | 61% | 99% (active) | 79% (active) | 58% | 98% (active) | 90.5% (active) |
| O=[N+]([O-])[O-].O=[N+]([O-])[O-].[Au].[Au].c1ccc([P-]c2ccccc2)cc1.c1ccc([P-]c2ccccc2)cc1 | 62% | 94% (active) | 87.8% (active) | 47% | 95% (active) | 91.4% (active) | 59% | 96% (active) | 91.3% (active) | 29% | 96% (active) | 89.5% (active) | 53% | 96% (active) | 88.9% (active) | 72% (active) | 95% (active) | 86.7% (active) |
| COC(=O)C1=C(C(=O)OC)[C]([Hg][CH3])(C(C)=O)N=N1 (stereo unspecified) | 99% (active) | 99% (active) | 99.6% (active) | 99% (active) | 99% (active) | 99.5% (active) | 99% (active) | 99% (active) | 99.8% (active) | 99% (active) | 99% (active) | 99.5% (active) | 99% (active) | 98% (active) | 99.2% (active) | 99% (active) | 99% (active) | 99.5% (active) |
| O=C(O)c1ccc(NP(=O)(O)Oc2ccccc2)cc1 (tested in a mixture with another compound) | 0% | 8% | -2.15% | -1% | 3% | 3.45% | -20% | -8% | 29.9% | -4% | -6% | -24.8% | -1% | -1% | -7.8% | 11% | 16% | 15.2% |
| CCC1CC2C3Cc4ccc(OC)c(O)c4C2(CCN3C)CC1=O (stereo unspecified) | 6% | 3% | -6.45% | -12% | -2% | -6% | 19% | 9% | -8% | 14% | 11% | -5.3% | 24% | 19% | -1.25% | 9% | 9% | -7.5% |
| O=[n+]1c2ccccc2n([O-])c2ccccc21.[Cl][Ni][Cl] | 96% (active) | 99% (active) | 90.8% (active) | 75% (active) | 100% (active) | 92.7% (active) | 89% (active) | 99% (active) | 92.3% (active) | 33% | 98% (active) | 90.6% (active) | 68% | 100% (active) | 89% (active) | 92% (active) | 96% (active) | 91.9% (active) |
| CC(Br)c1ccccc1 (stereo unspecified) | 1% | 17% | 50.2% | 1% | 10% | 26.6% | 2% | 14% | 40.6% | 3% | 7% | -2.05% | 6% | 42% | 65.8% | 5% | 21% | 79.6% (active) |
| CC(C)NCC(O)c1ccc(O)c(O)c1.[Pt].c1ccc([PH+](c2ccccc2)c2ccccc2)cc1.c1ccc([PH+](c2ccccc2)c2ccccc2)cc1 | -7% | 99% (active) | 98.7% (active) | -6% | 98% (active) | 98.8% (active) | -8% | 99% (active) | 99% (active) | 11% | 86% (active) | 97.8% (active) | -26% | 98% (active) | 98.8% (active) | 9% | 99% (active) | 98.8% (active) |
